Assay results published in PubChem BioAssay (Tox21).
Results filed as inconclusive are left out. Active and inactive are the calls of the source. Unless noted, calls follow the shape of the dose curve; as a rule, active = well fitted curve in the direction sought with a large enough effect in the repeat runs; inconclusive = weak or mixed curves; inactive = no such curve, though single readings can be large; an effect the other way counts as inactive or inconclusive.

Columns and labels:
[1] = qHTS assay to identify small molecule agonists of the androgen receptor (AR) signaling pathway in the presence of an antagonist - cell viability counter screen (AID 1259379); also: nearly all actives have a fitted effect of over 25% in size; also: potency is read from the fitted curve at half-maximal effect;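 as to activity change, negative = cytotoxicity: MDA-kb2 human breast cancer cells carrying an MMTV luciferase reporter; series mostly up to about 92 µM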
Procedure, shortened: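 Nilutamide-containing (3.0uM final) MDA-kb2 cultures, 3,000 cells/well, were treated with compounds across 15 concentrations. After 16 hr at 37C with no CO2, cell viability was determined by CellTiter-Fluor fluorescence in the luciferase assay wells.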

[2] = qHTS assay to identify small molecule agonists of the estrogen receptor beta (ER-beta) signaling pathway - cell viability counter screen (AID 1259380); also: nearly all actives have a fitted effect of over 30% in size; also: potency is read from the fitted curve at half-maximal effect
Procedure, shortened: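 Steps: plate ER-beta-UAS-bla HEK293T cells, rest 6 hr; add compounds in DMSO; incubate 16 hr at 37C, 5% CO2; add FRET substrate 2 hr; add CellTiter-Glo, wait 30 min at room temperature; read luminescence.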

[3] = qHTS assay to identify small molecule antagonists of the estrogen receptor beta (ER-beta) signaling pathway - cell viability counter screen (AID 1259382); also: nearly all actives have a fitted effect of over 55% in size; also: potency is read from the fitted curve at half-maximal effect;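 as to activity change, negative = cytotoxicity: HEK293T cells carrying ER-beta-UAS-bla reporter stimulated with estradiol; series mostly up to about 92 µM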
Procedure, shortened: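 Viability is scored by CellTiter-Glo luminescence (30 min, room temperature) in ER-beta-UAS-bla HEK293T wells already read for reporter fluorescence. Compound exposure lasts 16 hr at 37C alongside 1nM 17-beta-estradiol in charcoal-stripped serum medium.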

[4] = target: Estrogen receptor (Homo sapiens) (UniProt P03372); assay: qHTS assay to identify small molecule agonists of the estrogen receptor alpha (ER-alpha) signaling pathway in the presence of an antagonist (AID 1259383; calls by dose curve; also: nearly all actives have a fitted effect of over 15% in size; also: potency is read from the fitted curve at half-maximal effect; as to activation: top concentration of the series differs between compounds)
Procedure, shortened: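 Readout was ERE-driven luciferase luminescence in VM7Luc4E2 cells, which express full-length ER-alpha endogenously. Compounds were tested at 15 concentrations for 22hr alongside 10.0nM ICI-182,780 (final concentration).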

[5] = qHTS assay to identify small molecule agonists or antagonists of the thyroid stimulating hormone receptor (TSHR) signaling pathway - wild type cell line counter screen (AID 1259384; calls by dose curve)
Procedure, shortened: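 Counter screen in untransfected Hek293: compounds (15-point titration, triplicate) plus phosphodiesterase inhibitor Ro20-1724 added after 18 h plating; 30 min RT. Intracellular cAMP via competitive d2/cryptate immunoassay, 1 h incubation.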

[6] = target: Thyrotropin receptor (Homo sapiens) (UniProt P16473); assay: qHTS assay to identify small molecule antagonists of the thyroid stimulating hormone receptor (TSHR) signaling pathway (AID 1259385; calls by dose curve; also: nearly all actives have a fitted effect of over 20% in size)
Procedure, shortened: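 Antagonist mode: compound-treated TSHR-expressing HEK293 cells were stimulated with 1.5 ng/mL TSH (final) in presence of Ro20-1724 for 30 min at RT. HTRF cAMP detection after 1 h; each compound tested at 15 concentrations, triplicate.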

[7] = qHTS assay to identify small molecule agonists of the progesterone receptor (PR) signaling pathway - cell viability counter screen (AID 1346799; calls by dose curve; also: nearly all actives have a fitted effect of over 45% in size; also: potency is read from the fitted curve at half-maximal effect)
Procedure, shortened: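 Luminescence from CellTiter-Glo, added after the beta-lactamase FRET read in the same wells, gave cytotoxicity in PR-UAS-bla HEK293T cells treated with compounds for 16 hr at 37C.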

[8] = qHTS assay to identify small molecule antagonists of the TGF-beta/Smad signaling pathway - cell viability counter screen (AID 1346824); also: nearly all actives have a fitted effect of over 50% in size
Procedure, shortened: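 Cytotoxicity counter-screen run in the same wells as the beta-lactamase Smad reporter read: CellTiter-Glo luminescence after 30 min at room temperature. HEK 293T SBE-bla cells had 5 hr compound exposure at 37 C with TGF-beta1 (0.25 ng/mL stock).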

[9] = qHTS assay to identify small molecule agonists of the TGF-beta/Smad signaling pathway (AID 1346859; active = well fitted activation curve with a large enough effect in the signal ratio in the repeat runs, not every such curve was filed as active; the % refers to the signal ratio; also: series mostly up to about 77 µM)
Procedure, shortened: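 SBE-bla HEK 293T, 4,000 cells/well, plated o/n; cpd in DMSO, 5 hr, 37 C/5% CO2; B/G FRET substrate 2 hr RT; ex 405, em 460/530 nm.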

[10] = target: Thyrotropin-releasing hormone receptor (Homo sapiens) (UniProt P34981); assay: qHTS assay to identify small molecule antagonists of the thyrotropin-releasing hormone receptor (TRHR) signaling pathway (AID 1346877; active = well fitted inhibition curve with a large enough effect in the repeat runs, not every such curve was filed as active; also: series mostly up to about 51 µM)
Procedure, shortened: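 Kinetic fluorescence (3 min, 1 s resolution) following stimulation with TRH at 1 nM final; HEK293 cells bearing human TRHR; 5 min compound preincubation at RT; concentration-response over 15 points, triplicates.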

[11] = target: Thyrotropin-releasing hormone receptor (Homo sapiens) (UniProt P34981); assay: qHTS assay to identify small molecule agonists of the thyrotropin-releasing hormone receptor (TRHR) signaling pathway (AID 1346891; calls by dose curve; also: series mostly up to about 58 µM)
Procedure, shortened: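 Intracellular calcium rise, read as fluorescence every second for 3 min, served as the agonist signal in dye-loaded HEK293 cells expressing TRHR; each compound ran at 15 concentrations in triplicate.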

[12] = Human pregnane X receptor (PXR) small molecule agonists, qHTS cell viability counter screen (AID 1346977); also: nearly all actives have a fitted effect of over 50% in size; also: potency is read from the fitted curve at half-maximal effect
Procedure, shortened: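 PXR-Luc HepG2, 2,000 cells/well, 5% charcoal-stripped FBS; 5hr settle; cpd 24hr, 37C/5% CO2; CellTiter-Fluor at 23hr, read 1hr later (fluorescence).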

[13] = qHTS assay to identify small molecule agonists of the estrogen receptor alpha (ER-alpha) signaling pathway in the presence of an antagonist - cell viability counter screen (AID 1259386);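 also: series mostly up to about 92 µM; cells exposed to compounds for 22 h at 37 °C before the viability read; nearly all actives have a fitted effect of over 30% in size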
Procedure, shortened: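 In this counter screen, compound effects on VM7Luc4E2 viability were tested in the presence of the antagonist ICI-182,780 at 10.0nM final. Compounds were dosed at 15 concentrations, exposure lasted 22hr, and the CellTiter-Fluor signal was read.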

[14] = target: Progesterone receptor (Homo sapiens) (UniProt P06401); assay: qHTS assay to identify small molecule agonists of the progesterone receptor (PR) signaling pathway (AID 1346784; calls by dose curve; also: nearly all actives have a fitted effect of over 30% in size)
Procedure, shortened: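 Beta-lactamase reporter read-out: after 16 hr compound treatment at 37C and a further 2 hr at room temperature with LiveBLAzer B/G FRET substrate, fluorescence was measured in PR-UAS-bla HEK 293T cells grown in 2% charcoal-stripped serum.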

[15] = target: Progesterone receptor (Homo sapiens) (UniProt P06401); assay: qHTS assay to identify small molecule antagonists of the progesterone receptor (PR) signaling pathway (AID 1346795; active = well fitted inhibition curve with a large enough effect in the signal ratio in the repeat runs, not every such curve was filed as active; the % refers to the signal ratio)
Procedure, shortened: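 Read-out is fluorescence from the LiveBLAzer B/G FRET substrate, cleaved by a UAS-controlled beta-lactamase in PR-UAS-bla HEK293T cells after 16 hr exposure to compound plus 1 nM promegestone (final), followed by 2 hr at room temperature.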

[16] = qHTS assay to identify small molecule antagonists of the progesterone receptor (PR) signaling pathway - cell viability counter screen (AID 1346798); also: nearly all actives have a fitted effect of over 50% in size; also: potency is read from the fitted curve at half-maximal effect;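 as to activity change, negative = cytotoxicity: HEK293T PR-UAS-bla cells stimulated with the agonist R5020; series mostly up to about 92 µM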
Procedure, shortened: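 HEK293T PR-UAS-bla, 2% charcoal-stripped FBS; 4 hr pre-plate; cpd + R5020, 16 h 37C; LiveBLAzer read first; then CellTiter-Glo 30 min RT, luminescence.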

[17] = qHTS assay to identify small molecule agonists of the TGF-beta/Smad signaling pathway - cell viability counter screen (AID 1346829); also: top concentration of the series differs between compounds; nearly all actives have a fitted effect of over 45% in size
Procedure, shortened: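 In parallel with the Smad reporter read, viability of HEK 293T cells stably carrying SBE-bla is quantified by ATP luminescence following 5 hr compound treatment.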

[18] = target: Androgen receptor (Homo sapiens) (UniProt P10275); assay: qHTS assay to identify small molecule agonists of the androgen receptor (AR) signaling pathway in the presence of an antagonist (AID 1259381; calls by dose curve; also: nearly all actives have a fitted effect of over 15% in size)
Procedure, shortened: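 Reporter-gene luminescence from MDA-kb2 cells exposed 16hr at 37C (0% CO2) to 15-point compound titrations with 3.0uM final nilutamide as AR antagonist.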
% is scaled to controls: 0 for no effect and ±100 for the full control effect.

Thyrotropin-releasing hormone receptor (Homo sapiens), sequence (P34981 whole entry, looked up): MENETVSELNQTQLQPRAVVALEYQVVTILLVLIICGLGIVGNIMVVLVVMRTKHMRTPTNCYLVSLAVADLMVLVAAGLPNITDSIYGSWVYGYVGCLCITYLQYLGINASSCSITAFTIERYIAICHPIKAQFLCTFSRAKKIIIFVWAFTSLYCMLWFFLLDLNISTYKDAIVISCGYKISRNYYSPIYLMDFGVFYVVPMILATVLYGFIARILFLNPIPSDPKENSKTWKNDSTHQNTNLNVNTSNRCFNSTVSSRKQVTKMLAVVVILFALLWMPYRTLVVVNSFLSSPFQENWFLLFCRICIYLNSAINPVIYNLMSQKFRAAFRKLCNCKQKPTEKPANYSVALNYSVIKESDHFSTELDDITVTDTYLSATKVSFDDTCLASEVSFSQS
Progesterone receptor (Homo sapiens), sequence (P06401 whole entry, looked up): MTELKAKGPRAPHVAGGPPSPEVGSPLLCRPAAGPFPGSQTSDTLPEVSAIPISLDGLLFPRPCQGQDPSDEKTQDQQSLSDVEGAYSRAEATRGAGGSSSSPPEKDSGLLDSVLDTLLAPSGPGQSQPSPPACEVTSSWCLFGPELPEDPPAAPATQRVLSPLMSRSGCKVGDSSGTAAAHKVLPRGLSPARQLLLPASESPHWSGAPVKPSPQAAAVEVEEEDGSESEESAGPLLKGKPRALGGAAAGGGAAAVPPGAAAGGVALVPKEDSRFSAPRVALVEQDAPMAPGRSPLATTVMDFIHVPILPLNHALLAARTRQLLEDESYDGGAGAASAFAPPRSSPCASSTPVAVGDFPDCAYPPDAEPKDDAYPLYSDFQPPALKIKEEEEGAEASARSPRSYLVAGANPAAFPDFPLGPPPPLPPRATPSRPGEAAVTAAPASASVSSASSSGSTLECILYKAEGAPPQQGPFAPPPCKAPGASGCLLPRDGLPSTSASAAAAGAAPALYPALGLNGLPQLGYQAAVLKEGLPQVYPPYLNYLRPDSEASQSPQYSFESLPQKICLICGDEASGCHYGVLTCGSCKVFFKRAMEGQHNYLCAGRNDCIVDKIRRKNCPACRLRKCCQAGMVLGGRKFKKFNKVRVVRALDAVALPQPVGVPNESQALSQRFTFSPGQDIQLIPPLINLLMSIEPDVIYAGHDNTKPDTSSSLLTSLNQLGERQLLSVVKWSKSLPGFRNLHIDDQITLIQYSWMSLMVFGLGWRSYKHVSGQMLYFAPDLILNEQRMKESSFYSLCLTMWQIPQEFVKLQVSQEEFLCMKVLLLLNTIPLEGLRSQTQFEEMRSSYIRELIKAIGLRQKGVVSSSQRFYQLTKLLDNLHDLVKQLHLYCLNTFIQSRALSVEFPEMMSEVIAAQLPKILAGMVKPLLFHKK
Estrogen receptor (Homo sapiens), sequence (P03372 whole entry, looked up): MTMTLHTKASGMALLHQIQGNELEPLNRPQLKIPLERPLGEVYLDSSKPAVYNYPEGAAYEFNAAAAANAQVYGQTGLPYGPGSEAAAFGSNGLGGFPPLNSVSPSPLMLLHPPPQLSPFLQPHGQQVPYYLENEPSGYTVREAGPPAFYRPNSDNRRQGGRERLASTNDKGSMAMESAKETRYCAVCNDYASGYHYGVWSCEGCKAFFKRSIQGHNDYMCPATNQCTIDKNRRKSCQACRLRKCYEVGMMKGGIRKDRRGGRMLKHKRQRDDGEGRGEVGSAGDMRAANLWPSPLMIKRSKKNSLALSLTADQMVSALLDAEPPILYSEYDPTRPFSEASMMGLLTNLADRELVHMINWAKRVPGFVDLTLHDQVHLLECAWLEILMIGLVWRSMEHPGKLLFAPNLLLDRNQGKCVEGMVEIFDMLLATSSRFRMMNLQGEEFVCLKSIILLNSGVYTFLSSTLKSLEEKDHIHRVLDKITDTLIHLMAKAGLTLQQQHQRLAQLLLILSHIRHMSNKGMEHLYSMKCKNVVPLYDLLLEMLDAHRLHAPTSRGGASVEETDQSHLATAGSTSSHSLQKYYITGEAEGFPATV
Thyrotropin receptor (Homo sapiens), sequence (P16473 whole entry, looked up): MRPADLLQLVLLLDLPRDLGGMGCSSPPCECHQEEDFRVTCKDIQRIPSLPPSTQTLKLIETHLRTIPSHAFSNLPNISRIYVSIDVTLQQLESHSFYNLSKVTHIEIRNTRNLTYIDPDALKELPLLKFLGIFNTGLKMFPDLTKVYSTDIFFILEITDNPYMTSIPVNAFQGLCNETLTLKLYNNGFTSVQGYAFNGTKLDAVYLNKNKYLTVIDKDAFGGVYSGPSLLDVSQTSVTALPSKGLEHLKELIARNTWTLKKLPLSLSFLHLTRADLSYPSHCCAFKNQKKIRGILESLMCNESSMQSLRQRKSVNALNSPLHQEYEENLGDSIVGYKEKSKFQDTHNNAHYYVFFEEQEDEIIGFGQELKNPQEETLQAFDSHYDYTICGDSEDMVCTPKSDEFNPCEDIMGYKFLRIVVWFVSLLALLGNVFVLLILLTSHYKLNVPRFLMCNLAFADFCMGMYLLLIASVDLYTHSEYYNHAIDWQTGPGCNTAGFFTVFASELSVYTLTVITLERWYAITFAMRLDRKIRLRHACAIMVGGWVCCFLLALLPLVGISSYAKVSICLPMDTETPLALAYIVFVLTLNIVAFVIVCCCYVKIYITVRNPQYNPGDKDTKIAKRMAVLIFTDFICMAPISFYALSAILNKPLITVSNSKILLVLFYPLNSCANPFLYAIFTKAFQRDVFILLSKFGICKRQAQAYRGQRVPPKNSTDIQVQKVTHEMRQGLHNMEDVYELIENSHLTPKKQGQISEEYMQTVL
Androgen receptor (Homo sapiens), sequence (P10275 whole entry, looked up): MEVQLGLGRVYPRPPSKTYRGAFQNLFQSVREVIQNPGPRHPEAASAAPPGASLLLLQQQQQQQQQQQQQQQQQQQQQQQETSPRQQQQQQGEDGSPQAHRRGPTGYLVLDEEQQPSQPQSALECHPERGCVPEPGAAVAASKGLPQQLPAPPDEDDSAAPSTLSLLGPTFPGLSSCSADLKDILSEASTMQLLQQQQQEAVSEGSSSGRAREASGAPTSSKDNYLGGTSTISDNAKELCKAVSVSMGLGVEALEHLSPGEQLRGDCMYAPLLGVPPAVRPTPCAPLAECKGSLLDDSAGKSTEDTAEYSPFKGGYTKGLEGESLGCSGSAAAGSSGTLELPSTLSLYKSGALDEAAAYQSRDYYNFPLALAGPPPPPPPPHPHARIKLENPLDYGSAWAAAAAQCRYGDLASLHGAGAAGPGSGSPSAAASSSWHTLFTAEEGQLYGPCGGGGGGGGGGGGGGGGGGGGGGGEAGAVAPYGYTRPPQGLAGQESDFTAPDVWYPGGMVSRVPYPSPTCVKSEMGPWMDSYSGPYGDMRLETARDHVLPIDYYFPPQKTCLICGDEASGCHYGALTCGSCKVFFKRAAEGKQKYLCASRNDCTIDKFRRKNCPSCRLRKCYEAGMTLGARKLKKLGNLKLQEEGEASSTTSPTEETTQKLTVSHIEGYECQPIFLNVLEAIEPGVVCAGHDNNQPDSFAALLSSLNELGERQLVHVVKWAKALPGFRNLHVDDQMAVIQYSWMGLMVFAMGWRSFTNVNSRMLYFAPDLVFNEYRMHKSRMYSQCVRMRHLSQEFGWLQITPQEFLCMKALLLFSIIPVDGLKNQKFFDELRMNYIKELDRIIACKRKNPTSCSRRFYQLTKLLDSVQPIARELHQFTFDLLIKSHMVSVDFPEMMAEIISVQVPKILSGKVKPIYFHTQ

CCCCCCCCCCCSCC(=O)O
active: Potency [2] 27.3 µM | Potency [3] 24.3 µM | Potency [7] 21.7 µM
inactive: Potency [1] | Potency [4] | Potency [5] | Potency [6] | outcome [8] | Potency [9] | outcome [10] | outcome [11] | Potency [12]

CC1C(C)(C)C2=C(C(=O)CCC2)C1(C)C (stereo not given)
inactive: Potency [1] | Potency [2] | Potency [3] | Potency [4] | Potency [5] | Potency [13] | Potency [14] | Potency [15] | Potency [16] | Potency [7] | outcome [8] | Potency [17] | Potency [9] | outcome [10] | outcome [11] | Potency [12]

O=C1OC[C@H](Cc2cccc(O)c2)[C@H]1Cc1cccc(O)c1
inactive: Potency [1] | Potency [2] | Potency [3] | Potency [5] | Potency [6] | Potency [13] | Potency [14] | Potency [15] | Potency [16] | outcome [8] | Potency [9] | outcome [10] | Potency [12]

O=C1c2ccccc2C(=O)c2c(O)ccc(O)c21
inactive: Potency [2] | Potency [3] | Potency [13] | Potency [7] | Potency [17] | outcome [10] | outcome [11]

CCCCCCCC(=O)Oc1c(Br)cc(C#N)cc1Br
inactive: Potency [1] | Potency [4] | Potency [5] | Potency [6] | Potency [13] | Potency [14] | outcome [8] | Potency [9] | outcome [10] | Potency [12]

Cc1c(C2(c3cc(Br)c(O)c(Br)c3C)OS(=O)(=O)c3ccccc32)cc(Br)c(O)c1Br
active: Potency [1] 14.9 µM | Potency [2] 23.6 µM | Potency [16] 18.8 µM | Potency [12] 14.9 µM
inactive: Potency [14] | Potency [17] | Potency [9] | outcome [10]

COc1ccc(CCN(C)CCCN2CCc3cc(OC)c(OC)cc3CC2=O)cc1OC
inactive: Potency [1] | Potency [2] | Potency [4] | Potency [13] | Potency [15] | Potency [7] | outcome [8] | Potency [17] | Potency [9] | outcome [10] | outcome [11]

Cc1ccc(Nc2c(F)cccc2Cl)c(CC(=O)O)c1
active: Potency [2] 26.6 µM
inactive: Potency [1] | Potency [4] | Potency [5] | Potency [6] | outcome [8] | Potency [17] | Potency [9] | outcome [10] | Potency [12]

CNS(=O)(=O)c1cc(C(=O)N2CCC(CCN3C4CCC3CC(n3c(C)nc5ccccc53)C4)(c3cccc(F)c3)CC2)c(Cl)cc1F (stereo not given)
active: Potency [2] 5.45 µM | Potency [3] 7.7 µM | Potency [16] 24.3 µM | Potency [7] 5.45 µM
inactive: Potency [18] | Potency [5] | Potency [6] | Potency [13] | Potency [14] | outcome [8]

CC(=O)C(C)=O
inactive: Potency [1] | Potency [2] | Potency [5] | Potency [6] | Potency [14] | Potency [7] | outcome [8] | Potency [17] | Potency [9] | Potency [12]

c1ccc2sc(SSc3nc4ccccc4s3)nc2c1
inactive: activity change, negative = cytotoxicity [1] 5.77% [at 19 µM] | activity change, negative = cytotoxicity [2] -1.6% [at 19 µM] | activation [4] 2.07% [at 19 µM] | cAMP activity change [5] 2.9% [at 18.9 µM, active compounds read high] | activity change, negative = inhibition [6] 2.43% [at 19 µM] | activity change, negative = cytotoxicity [13] 9.75% [at 19 µM] | activation [14] -1.06% [at 19 µM] | activity change, negative = inhibition [15] -9.57% [at 18.9 µM] | activity change, negative = cytotoxicity [16] -0.0474% [at 18.9 µM] | activity change, negative = cytotoxicity [7] 5.24% [at 19 µM] | viability change, negative = cytotoxic [8] 3.02% [at 15.8 µM] | activity change, negative = cytotoxicity [17] 25.5% [at 15.8 µM] | activation [9] 3.56% [at 15.8 µM] | activity change, negative = cytotoxicity [12] 14.6% [at 19 µM]

Cc1c[nH]c2ccccc12
inactive: Potency [1] | Potency [2] | Potency [3] | Potency [5] | Potency [6] | Potency [13] | Potency [15] | Potency [16] | Potency [7] | outcome [8] | outcome [10] | outcome [11] | Potency [12]

COc1ccc(-n2nc(C(F)F)cc2-c2ccc(S(C)=O)cc2)cc1 (stereo not given)
inactive: Potency [1] | Potency [2] | Potency [4] | Potency [5] | Potency [6] | Potency [13] | Potency [14] | Potency [16] | Potency [7] | Potency [17] | outcome [10] | outcome [11] | Potency [12]

Nc1ccc(F)cc1
inactive: Potency [1] | Potency [2] | Potency [3] | Potency [4] | Potency [13] | Potency [15] | Potency [16] | Potency [7] | Potency [17] | Potency [9] | outcome [10] | outcome [11]

Cc1ccc2c(c1[N+](=O)[O-])C(=O)c1ccccc1C2=O
active: Potency [4] 3.37 µM | Potency [12] 3.78 µM
inactive: Potency [1] | Potency [2] | Potency [5] | Potency [15] | Potency [16] | Potency [7] | Potency [9]

CCC1CCC(CCC(=O)O)C1 (stereo not given)
inactive: Potency [1] | Potency [5] | Potency [6] | Potency [13] | Potency [14] | Potency [16] | outcome [8] | Potency [17] | Potency [9] | outcome [10]

O=C(/C=C/c1ccc([N+](=O)[O-])cc1)c1ccccc1
inactive: Potency [3] | Potency [4] | Potency [5] | Potency [6] | Potency [13] | Potency [14] | Potency [16] | Potency [7] | outcome [8] | Potency [17]
active: Potency [12] 61.3 µM

Oc1ccc2c(c1)Cc1ccccc1-2
inactive: Potency [1] | Potency [3] | Potency [5] | Potency [6] | Potency [13] | Potency [14] | Potency [16] | outcome [8] | Potency [9] | outcome [10] | outcome [11]

CCOC(=O)c1ccc(NC(=O)CN2CCCCC2)cc1
inactive: Potency [1] | Potency [18] | Potency [3] | Potency [4] | Potency [5] | Potency [6] | Potency [13] | outcome [8] | Potency [9] | Potency [12]

COc1cc(NS(=O)(=O)c2ccc(N)cc2)nc(C)n1
inactive: Potency [1] | Potency [2] | Potency [4] | Potency [5] | Potency [6] | Potency [14] | Potency [15] | Potency [16] | Potency [7] | outcome [8] | Potency [17] | Potency [9] | outcome [10] | outcome [11] | Potency [12]

CCCCCCC(CO)CCCC (stereo not given)
inactive: Potency [1] | Potency [2] | Potency [5] | Potency [6] | Potency [13] | Potency [14] | Potency [15] | Potency [16] | Potency [7] | outcome [8] | Potency [17] | Potency [9] | outcome [10] | outcome [11] | Potency [12]
